High-throughput results deposited in PubChem by several laboratories.
KKLEB tox – CF airway cell cytotoxicity counter-screen; KKLEB CF airway cells viability, ATPlite luminescence, overnight; stronger effect = lower value; cells stimulated with P. aeruginosa culture filtrate; activity change (cytotoxicity), % at 5 µM; 360,000 tested, 0.36% active;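 active means corrected activity change at or below -50% at 5 µM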
LGR2 inh – blocks bursicon-induced cAMP signaling via Drosophila LGR2 | HEK293 LGR2, CRE-luciferase, bursicon-stimulated, 4 h | inhibition, % at 9.99 µM | 380,000 tested, 0.35% active | AID 720647;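 active means drop in luminescence signal, shown as inhibition above about 50% in the replicate tests, limit read from the data, passing the limit was not always enough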;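 further: agonist challenge used bursicon conditioned medium at about half maximal strength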
Mdm2 MdmX PPI – inhibitors of human Mdm2/MdmX interaction; O15151+Q00987; SaOS-2 split-luciferase Mdm2/MdmX complementation, luminescence; inhibition, % at 8 µM; 330,000 tested, 3% active;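 active means inhibition of at least 50% at 8 µM in the primary screen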
Target sequence (O15151 whole entry, looked up): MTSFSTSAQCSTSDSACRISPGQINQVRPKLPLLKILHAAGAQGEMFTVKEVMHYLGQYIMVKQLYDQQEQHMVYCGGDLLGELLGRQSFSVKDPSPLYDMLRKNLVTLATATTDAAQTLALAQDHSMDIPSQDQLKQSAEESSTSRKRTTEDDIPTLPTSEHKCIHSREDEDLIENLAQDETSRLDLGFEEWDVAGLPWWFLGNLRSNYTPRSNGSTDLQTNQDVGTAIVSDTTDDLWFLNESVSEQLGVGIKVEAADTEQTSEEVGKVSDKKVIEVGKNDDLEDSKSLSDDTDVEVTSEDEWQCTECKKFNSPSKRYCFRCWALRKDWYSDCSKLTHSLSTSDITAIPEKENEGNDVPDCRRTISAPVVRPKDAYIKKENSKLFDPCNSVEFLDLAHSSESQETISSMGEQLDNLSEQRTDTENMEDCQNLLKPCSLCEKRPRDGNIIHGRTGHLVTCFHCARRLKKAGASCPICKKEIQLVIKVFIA
Target sequence (Q00987 whole entry, looked up): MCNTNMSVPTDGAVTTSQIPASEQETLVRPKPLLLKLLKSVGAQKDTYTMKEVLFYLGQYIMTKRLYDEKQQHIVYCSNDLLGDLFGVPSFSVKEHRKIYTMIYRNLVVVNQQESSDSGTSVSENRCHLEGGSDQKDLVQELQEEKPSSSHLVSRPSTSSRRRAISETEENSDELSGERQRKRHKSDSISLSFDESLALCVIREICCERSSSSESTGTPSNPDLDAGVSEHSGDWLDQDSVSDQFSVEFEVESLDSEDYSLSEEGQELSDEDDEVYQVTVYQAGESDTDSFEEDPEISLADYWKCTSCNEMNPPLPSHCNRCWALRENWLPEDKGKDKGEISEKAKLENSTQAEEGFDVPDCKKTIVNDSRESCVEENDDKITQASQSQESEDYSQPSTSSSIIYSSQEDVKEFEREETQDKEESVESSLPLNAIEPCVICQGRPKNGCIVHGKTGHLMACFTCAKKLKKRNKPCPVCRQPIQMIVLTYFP
Peg3 prom inh – inhibitors of Peg3 promoter. 360,000 tested, 1.7% active. HeLa PEG-Prom luciferase reporter, luminescence, overnight. inhibition, % at 20 µM;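 active means inhibition of at least 50% at 20 µM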
CF NFkB block – inhibitors of cystic fibrosis induced NF-kB | inhibition, % at 5 µM | 360,000 tested, 0.86% active | KKLEB NF-kB-GFP reporter, PAF-induced, GFP fluorescence overnight;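 active means at least 50% inhibition at 5 µM, scaled per plate between neutral and stimulator controls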;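 further: PAF is a Pseudomonas aeruginosa culture filtrate used as stimulus; plate controls were PAF-stimulated DMSO wells for no effect and unstimulated DMSO wells for full effect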
HSP90 refold inh – blocks HSP90-mediated luciferase refolding in reticulocyte lysate; Rabbit reticulocyte lysate, luciferase refolding luminescence, 3 h; inhibition, % at 5.6 µM; AID 1789; 290,000 tested, 0.91% active;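 active means inhibition above the screen-wide mean plus 3 SD, computed separately per campaign, cut at about 16% in these data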;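 further: 0% = DMSO wells and 100% = 60 µM geldanamycin wells; inhibitors lower the luminescence because luciferase stays unfolded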
Mdm2-MdmX conf – human Mdm2/MdmX binding inhibition, confirmed. shares compounds with Mdm2 MdmX PPI. luminescent assay. inhibition, % at 8 µM. 10,000 tested, 55% active. AID 489028; in the data active means inhibition above about 40%
Full FLuc ctr – inhibits full-length luciferase, flagging false Mdm2/MdmX hits. shares compounds with Mdm2 MdmX PPI. SaOS-2 full-length luciferase counterscreen, luminescence. inhibition, % at 8 µM. 6,200 tested, 77% active. AID 504607;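 active means mean inhibition at 8 µM reaching about 37%, which flags the compound as non-specific, limit read from the data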;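 further: p53-null SaOS-2 cells with luciferase driven by a doxycycline-inducible promoter; compound on cells about two nights before reading with doxycycline added after day one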
The depositor's hits bear a star; / = no result given; ! = a repeat was not active. Rows were chosen to be rich in hits. Some 3.6% of all compounds tested hit in one or more screens of this group.

SMILES	KKLEB tox	LGR2 inh	Mdm2 MdmX PPI	Peg3 prom inh	CF NFkB block	HSP90 refold inh	Mdm2-MdmX conf	Full FLuc ctr
O=C(c1cccc(C(F)(F)F)c1)N1CCCC1	9.1	-4.4	-3.5	-0.2	-14.6	-0.6	/	/
O=C(CSc1nc(C2CC2)nc2ccccc12)Nc1ccccc1	-14.7	6.2	30.4	24.9	38.5	-0.7	/	/
COc1ccc2c3c([nH]c2c1)[C@H](CO)N(C(=O)C1CC1)CC31CN(C(=O)NC(C)C)C1	/	-11.4	/	/	/	/	/	/
C[C@@]12C(C[C@H](O)[C@@]34C[C@@H](CCC13)[C@@H](CO)C4=O)[C@](C)(C(=O)O)CC[C@@H]2O (stereo partly drawn)	-1.2	-14.2	/	-9.2	22.1	/	/	/
C[C@@H]1CCCCO[C@@H](CN(C)C(=O)Nc2ccc3c(c2)OCO3)[C@H](C)CN([C@@H](C)CO)C(=O)c2cc(NC(=O)Nc3ccccc3)ccc2O1	/	12.6	/	/	/	/	/	/
COC(=O)c1ccc(NC(=O)c2nc(S(=O)(=O)Cc3cccc(C)c3)ncc2Cl)cc1	-101.4*	6.2	76.4*	99.0*	85.2*	0.5	90.8*	51.8*
CCCc1c(NC(=O)Nc2ccc(F)cc2)cnn1-c1ccccc1	1.2	-19.2	88.6*	-92.8	-18.6	0.5	60.6*	29.3
COc1ccc2c(c1)c1nc3ccccc3nc1n2CC(=O)OC(C)C	-55.5*	/	57.8*	55.3*	23.0	-1.2	15.7	/
COc1ccc(C(CCNCc2ccc(N(C)C)cc2)c2ccccc2OC)cc1 (stereo not drawn)	-7.8	22.5	54.0*	59.7*	18.8	6.1	28.7	/
CCCc1cc(=O)[nH]c(SCC(=O)c2c(N)n(C3CC3)c(=O)[nH]c2=O)n1	-11.9	-8.4	96.3*	8.8	15.5	/	13.6	/
C[C@@H]1CN([C@H](C)CO)C(=O)c2cc(NC(=O)Nc3cccc4ccccc34)ccc2O[C@H]1CN(C)Cc1ccc(C(F)(F)F)cc1	21.2	10.3	56.2*	16.5	-48.4	/	28.9	80.9*
C[C@H]1CN([C@@H](C)CO)C(=O)c2cc(N(C)C)ccc2O[C@@H]1CN(C)CC1CCCCC1	/	-0.7	/	/	/	/	/	/
CCCN(CCC)CCCNC(=O)c1cn(CC)c2ccc(S(=O)(=O)N3CCc4ccccc4C3)cc2c1=O	-16.4	8.4	74.8*	35.7	10.3	3.4	36.2	63.3*
COc1ccc(S(=O)(=O)N(C)C[C@@H]2OCCCC[C@H](C)Oc3ccc(NC(=O)Nc4c(C)noc4C)cc3C(=O)N([C@H](C)CO)C[C@@H]2C)cc1	/	-0.7	/	/	/	/	/	/
COc1cc(/C=C/c2nc3ccccc3s2)cc(OC)c1O	-17.1	-38.1	-13.0	-217.4	-24.6	5.5	/	/
Cc1cc(C)cc(OCC(=O)Nc2nc(-c3cccnc3)cs2)c1	-14.0	-4.0	78.0*	9.1	24.0	1.0	31.4	/
Cc1cccc(C(=O)N2CCC(Cc3ccccc3)CC2)c1[N+](=O)[O-]	-6.0	10.3	24.5	17.1	46.7	2.1	/	/
COc1cccc(-c2nn(C)c3sc(C(=O)NCc4ccccn4)cc23)c1	9.7	/	55.3*	1.5	-17.3	-3.5	41.2*	76.8*
C[C@@H]1CN([C@H](C)CO)C(=O)c2cc(NC(=O)Cc3ccccc3)ccc2O[C@@H](C)CCCCO[C@@H]1CN(C)S(=O)(=O)c1cccs1	/	1.8	/	/	/	/	/	/
Cc1c(Cl)cccc1NC(=O)CCC(=O)N/N=C/c1ccc[nH]1	11.6	10.0	55.0*	11.1	9.7	1.1	41.3*	42.0*
Cc1ccc(S(=O)(=O)Nc2ccc3c(c2)CC(=O)N([C@H](C)CO)C[C@@H](C)[C@H](CN(C)Cc2ccc(C(=O)O)cc2)O3)cc1	/	0.8	/	/	/	/	/	/
C[C@@H]1CN([C@@H](C)CO)C(=O)c2cccc(NC(=O)Nc3ccc(F)cc3)c2O[C@@H]1CN(C)Cc1ccc(Oc2ccccc2)cc1	-13.7	15.0	76.3*	38.2	10.9	/	22.0	/
Cc1ccc(N2C(=O)C3C4C=CC(CC4)C3C2=O)cc1[N+](=O)[O-] (stereo not drawn)	2.2	-2.7	7.7	2.7	-6.1	2.3	/	/
C[C@H](CO)N1C[C@H](C)[C@@H](CN(C)C(=O)c2ccccc2)Oc2ncc(-c3ccc(C#N)cc3)cc2C1=O	/	-4.8	/	/	/	/	/	/
CCN(Cc1ccccc1)S(=O)(=O)c1ccc(C(=O)N(CCCN(C)C)c2nc3c(F)cccc3s2)cc1	-13.7	9.6	17.2	1.3	19.8	2.7	/	/
SMILES	KKLEB tox	LGR2 inh	Mdm2 MdmX PPI	Peg3 prom inh	CF NFkB block	HSP90 refold inh	Mdm2-MdmX conf	Full FLuc ctr
Nc1c(C(=O)Nc2ccc(S(=O)(=O)N3CCCC3)cc2)sc2nc3ccc(OC(F)(F)F)cc3cc12	-36.6	-7.4	89.9*	-35.9	35.2	0.8	-11.5	/
Cn1c2ccccc2c(=O)c2c(=O)n(C3CCCCC3)c(-c3cccs3)nc21	26.6	/	58.5*	20.3	-31.7	-0.1	69.3*	62.6*
C[C@@H]1CN([C@H](C)CO)C(=O)c2cc(NS(=O)(=O)c3ccccc3)ccc2O[C@@H](C)CCCCO[C@@H]1CN(C)Cc1ccncc1	/	-13.1	/	/	/	/	/	/
Cc1ccc(S(=O)(=O)N2CCN(CC(=O)N/N=C\c3ccc(Cl)c([N+](=O)[O-])c3)CC2)cc1	-1.6	-0.1	63.7*	68.7*	-11.2	-0.5	16.9	/
CC(C)(C)OC(=O)NCc1ccc(NC(=O)c2nc[nH]c2C(=O)NCCNC(=O)c2[nH]cnc2C(=O)Nc2ccc(CNC(=O)OC(C)(C)C)cc2)cc1	-32.5	/	74.1*	83.8*	72.3*	/	23.8	/
N/C(=N\OC(=O)C12CC3CC(CC(C3)C1)C2)c1cccnc1	-1.1	/	71.0*	-64.9	17.2	-2.3	2.1	/
O=C(c1ccc([N+](=O)[O-])o1)N1CCN(c2nc3c(Cl)cccc3s2)CC1	-5.0	10.9	56.5*	-6.1	24.1	/	42.7*	64.5*
CCCCN(C)CCCNC(=O)c1cn(CC)c2ccc(S(=O)(=O)N3CCc4ccccc4C3)cc2c1=O	4.4	8.1	54.2*	29.1	9.3	3.0	24.2	/
COc1ccc(/C=C2/SC(=S)N(CCCC(=O)Nc3cccc(O)c3)C2=O)cc1	1.1	-1.3	82.7*	-53.1	-17.2	1.5	43.0*	28.6
O=C(Nc1ccc(Cl)c(S(=O)(=O)N2CCOCC2)c1)c1n[nH]c(=O)c2ccccc12	-27.9	2.5	59.6*	16.4	29.0	/	-13.3	/
O=C1[C@@H](Oc2ccccc2)[C@@H](c2ccncc2)N1c1ccccc1	-9.8	2.2	53.0*	13.6	24.6	/	48.5*	47.7*
C[C@@H]1CN([C@@H](C)CO)S(=O)(=O)c2ccc(C#CCN(C)C)cc2O[C@H]1CN(C)C	/	-2.8	/	/	/	/	/	/
CCCC(=O)N=C1SC2CS(=O)(=O)CC2N1c1ccc(-c2nc3ccc(C)cc3s2)cc1 (stereo not drawn)	-24.0	/	72.9*	-183.1	6.2	2.6	-109.5	/
CCC(=O)N(C)C[C@H]1Oc2ncc(-c3ccccc3OC)cc2C(=O)N([C@@H](C)CO)C[C@H]1C	/	6.7	/	/	/	/	/	/
COc1ccc(OC)c(-c2cc(C(=O)N/N=C/c3ccc(F)cc3)c3ccccc3n2)c1	9.5	-4.4	-3.2	18.4	1.9	/	/	/
Cc1cccc(NC(=O)CSc2nc3ccccc3nc2N2CCCC2)c1	-13.7	-4.3	84.8*	19.1	30.8	-1.7	45.4*	80.9*
